# According to PubChem BioAssay AID485284 (NMMLSC, 2010):
# Entries with a potency or affinity are not part of this list.
# Experiment: loss of vesicle association with mouse CD8+ T cells – mouse 2C CD8+ T cells, flow cytometry, dose response (AID 485284);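 also: drosophila derived vesicles carrying Ld MHC with QL9 peptide plus B7-1 and ICAM-1; vesicle binding seen as anti-B7-1 PE fluorescence on CD8 gated cells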
# Details: 2C mouse CD8+ T cell-exosome binding; at 45 µM (top of the series)
row,SMILES,"binding remaining, % of control"
1,Cc1cccc(N(C(=O)c2snc(C(N)=O)c2N)C(C(=O)NCC2CCCO2)c2ccc(N(C)C)cc2)c1C (configuration not stated),22.8%
2,COc1ccc([C@H]2CC(=O)C=C(/C=C/c3ccccc3)C2)cc1,52.1%
3,Cc1c(C(=O)NCCSCc2c(F)cccc2Cl)cnn1-c1ccc(Cl)cc1,144%
4,CCc1noc(C)c1C(=O)OC(C)C(=O)Nc1ccc2c(c1)OCO2 (configuration not stated),171%
5,COc1ccc(NC(=O)CN2CCN(S(=O)(=O)c3ccc(Cl)cc3)CC2)cc1,79.2%
6,COc1ccc(NC(=O)CC2C(=O)N(Cc3ccccc3)C(=S)N2CCN2CCOCC2)cc1 (configuration not stated),106%
7,CCSc1nnc(NC(=O)c2ccc(F)c(S(=O)(=O)N3CCOCC3)c2)s1,127%
8,CCCCN(C(=O)CCCc1nc2ccccc2s1)c1c(N)n(CC(C)C)c(=O)[nH]c1=O,187%
9,Cc1c(NS(=O)(=O)CC23CCC(CC2=O)C3(C)C)c(=O)n(-c2ccccc2)n1C (configuration not stated),21%
10,O=C(COc1ccccc1)Nc1cc(S(=O)(=O)N2CCOCC2)ccc1N1CCCC1,128%
11,O=C1CC(c2nc3ccccc3[nH]2)CN1Cc1ccccc1 (configuration not stated),207%
12,O=C(Nc1ccccc1F)C1CCCN(S(=O)(=O)c2cccc3cccnc23)C1 (configuration not stated),105%
13,Cc1cnc(C(=O)Nc2ccc(C)c(S(=O)(=O)N3CCCCC3)c2)cn1,114%
14,CNCc1cn2cc(Cl)ccc2n1,125%
15,CSCCC(NC(=O)c1ccc(=O)n(C)n1)c1nc2ccccc2[nH]1 (configuration not stated),149%
16,CCOC(=O)c1cc2occc2n1CC(=O)NC1CCC(C)CC1 (configuration not stated),77%
17,COc1ccccc1C(=O)COC(=O)C1CCN(S(=O)(=O)c2ccc(C)c(C)c2)CC1,24.2%
